Values joined by “and” are separate entries in the source; they are usually repeats but may differ in a detail not shown here. Identical values can stand only once. In all, about 5,500 compounds went through this assay and about 2,000 (36%) were called active. About 18% were inconclusive and are not listed. No stated cut-off is given here; in the data, active means normalized growth mostly below about 0.91 (no sharp cut-off); inconclusive means no clear call, values can overlap the other calls; inactive means mostly above about 0.92. Some of the results follow.
Assay: chemical genetic growth profiling, strain panel (AID 1159580);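 further: tested at 20 µM; growth read once vehicle control cultures reached saturation at 30 °C; 1 = growth at the plate median or of vehicle wells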
Conditions: S. cerevisiae deletion strains, growth OD

Measured: normalized growth

COC1=CC(C)[C@@H]2C[C@H]3OC(=O)C[C@H]4C(C)=C(OC)C(=O)C([C@@]34C)[C@@]2(C)C1=O (some centres undefined)
inactive: locus YAL021C, strain ccr4, stronger effect = lower value 0.997 | locus YAL026C, strain drs2, stronger effect = lower value 0.979 | locus YAL030W, strain snc1, stronger effect = lower value 0.988 | locus YBL061C, strain skt5, stronger effect = lower value 0.987 | locus YBR009C, strain hhf1, stronger effect = lower value 0.962 | locus YBR021W, strain FUR4, stronger effect = lower value 0.994 | locus YBR023C, strain chs3, stronger effect = lower value 0.978 | locus YBR171W, strain sec66, stronger effect = lower value 0.977 | locus YBR229C, strain ROT2, stronger effect = lower value 1.01 | locus YBR231C, strain swc5, stronger effect = lower value 0.988 | locus YBR279W, strain paf1, stronger effect = lower value 0.985 | locus YCL011C, strain gbp2, stronger effect = lower value 0.977 | locus YCL016C, strain dcc1, stronger effect = lower value 0.981 | locus YCL029C, strain bik1, stronger effect = lower value 1.02 | locus YCL061C, strain MRC1, stronger effect = lower value 0.99 | locus YCL069W, strain vba3, stronger effect = lower value 0.981 | locus YCR088W, strain abp1, stronger effect = lower value 0.978 | locus YDL005C, strain med2, stronger effect = lower value 0.975 | locus YDL035C, strain GPR1, stronger effect = lower value 1.01 | locus YDL040C, strain nat1, stronger effect = lower value 0.981 | locus YDL074C, strain BRE1, stronger effect = lower value 1.03 | locus YDL101C, strain DUN1, stronger effect = lower value 1.01 | locus YDL185W, strain tfp1, stronger effect = lower value 1.02 | locus YDL192W, strain arf1, stronger effect = lower value 1.02 | locus YDR001C, strain nth1, stronger effect = lower value 0.976 | locus YDR069C, strain doa4, stronger effect = lower value 0.984 | locus YDR101C, strain arx1, stronger effect = lower value 1.02 | locus YDR137W, strain rgp1, stronger effect = lower value 1 | locus YDR159W, strain sac3, stronger effect = lower value 0.988 | locus YDR162C, strain NBP2, stronger effect = lower value 1.03 | locus YDR195W, strain ref2 0.966 | locus YDR297W, strain sur2, stronger effect = lower value 0.978 | locus YDR318W, strain mcm21, stronger effect = lower value 1 | locus YDR334W, strain swr1, stronger effect = lower value 0.971 | locus YDR335W, strain msn5, stronger effect = lower value 0.986 | locus YDR388W, stronger effect = lower value 1 | locus YDR392W, strain spt3, stronger effect = lower value 0.88 | locus YDR502C, strain sam2, stronger effect = lower value 1.01 | locus YEL003W, strain gim4, stronger effect = lower value 0.975 | locus YEL037C, strain rad23, stronger effect = lower value 0.972 | locus YEL061C, strain CIN8 (second series), stronger effect = lower value 0.965 | locus YEL061C, strain CIN8, stronger effect = lower value 1.01 | locus YER015W, strain faa2, stronger effect = lower value 0.983 | locus YER016W, strain bim1, stronger effect = lower value 0.973 | locus YER110C, stronger effect = lower value 1.01 | locus YER111C, strain swi4, stronger effect = lower value 0.972 | locus YER155C, strain BEM2 (second series), stronger effect = lower value 0.978 | locus YER155C, strain BEM2, stronger effect = lower value 1 | locus YER167W, strain BCK2, stronger effect = lower value 1.01 | locus YFR010W, strain ubp6, stronger effect = lower value 0.98 | locus YGL078C, strain dbp3, stronger effect = lower value 1.02 | locus YGL086W, strain mad1, stronger effect = lower value 1.02 | locus YGL167C, strain pmr1, stronger effect = lower value 0.968 | locus YGL173C, strain kem1, stronger effect = lower value 0.973 | locus YGL227W, strain vid30, stronger effect = lower value 0.968 | locus YGL240W, strain doc1, stronger effect = lower value 0.972 | locus YGL248W, strain PDE1, stronger effect = lower value 1.03 | locus YGL253W, strain hxk2, stronger effect = lower value 0.983 | locus YGR078C, strain PAC10, stronger effect = lower value 1.04 | locus YGR135W, strain pre9, stronger effect = lower value 1.02 | locus YGR229C, strain SMI1, stronger effect = lower value 1.03 | locus YGR252W, strain gcn5, stronger effect = lower value 1.04 | locus YHR013C, strain ard1, stronger effect = lower value 0.926 | locus YHR027C, strain rpn1, stronger effect = lower value 0.989 | locus YHR030C, strain SLT2, stronger effect = lower value 1.01 and 1.04 | locus YHR079C, strain IRE1 (second series), stronger effect = lower value 1.01 | locus YHR079C, strain IRE1, stronger effect = lower value 1.01 | locus YHR094C, strain hxt1, stronger effect = lower value 1.03 | locus YHR129C, strain ARP1, stronger effect = lower value 1.01 | locus YHR142W, strain chs7, stronger effect = lower value 0.981 | locus YHR200W, strain rpn10, stronger effect = lower value 1.01 | locus YIL066C, strain RNR3, stronger effect = lower value 1.02 | locus YIL073C, strain SPO22, stronger effect = lower value 1.06 | locus YIL125W, strain kgd1, stronger effect = lower value 1.01 | locus YIR030C, strain dcg1, stronger effect = lower value 1.02 | locus YJL092W, strain hpr5, stronger effect = lower value 0.975 | locus YJL095W, strain BCK1 (second series), stronger effect = lower value 0.98 | locus YJL095W, strain BCK1, stronger effect = lower value 1.05 and 1.02 | locus YJL115W, strain asf1, stronger effect = lower value 0.978 | locus YJL129C, strain trk1, stronger effect = lower value 0.971 | locus YJL134W, strain LCB3, stronger effect = lower value 1.01 | locus YJL154C, strain vps35, stronger effect = lower value 0.975 | locus YJL164C, strain tpk1, stronger effect = lower value 0.989 | locus YJL166W, strain qcr8, stronger effect = lower value 0.987 | locus YJL168C, strain set2, stronger effect = lower value 1.01 | locus YJL187C, strain SWE1 (second series), stronger effect = lower value 1.03 | locus YJL187C, strain SWE1, stronger effect = lower value 0.993 | locus YJR043C, strain POL32, stronger effect = lower value 1 | locus YJR066W, strain TOR1, stronger effect = lower value 0.993
